# In article PMC4336329 (PLoS ONE, 2015):
# Screen size: about 310,000 compounds; about 14,000 (4.5%) showed an effect of 50% or more. The effect is printed as a negative number. The list comes from a sample in which strong results are over-represented; it also holds similar structures and randomly drawn compounds.
# Molecular target: human ether-à-go-go-related gene (hERG) potassium channel (human, UniProt Q12809)
# Experiment: primary screen, population patch clamp on CHO cells stably expressing hERG; higher = less effect of the substance
# 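Further: peak tail current of the secondary pulse compared with the same well before compound.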
# Chain of human ether-à-go-go-related gene (hERG) potassium channel (Q12809 whole entry, looked up): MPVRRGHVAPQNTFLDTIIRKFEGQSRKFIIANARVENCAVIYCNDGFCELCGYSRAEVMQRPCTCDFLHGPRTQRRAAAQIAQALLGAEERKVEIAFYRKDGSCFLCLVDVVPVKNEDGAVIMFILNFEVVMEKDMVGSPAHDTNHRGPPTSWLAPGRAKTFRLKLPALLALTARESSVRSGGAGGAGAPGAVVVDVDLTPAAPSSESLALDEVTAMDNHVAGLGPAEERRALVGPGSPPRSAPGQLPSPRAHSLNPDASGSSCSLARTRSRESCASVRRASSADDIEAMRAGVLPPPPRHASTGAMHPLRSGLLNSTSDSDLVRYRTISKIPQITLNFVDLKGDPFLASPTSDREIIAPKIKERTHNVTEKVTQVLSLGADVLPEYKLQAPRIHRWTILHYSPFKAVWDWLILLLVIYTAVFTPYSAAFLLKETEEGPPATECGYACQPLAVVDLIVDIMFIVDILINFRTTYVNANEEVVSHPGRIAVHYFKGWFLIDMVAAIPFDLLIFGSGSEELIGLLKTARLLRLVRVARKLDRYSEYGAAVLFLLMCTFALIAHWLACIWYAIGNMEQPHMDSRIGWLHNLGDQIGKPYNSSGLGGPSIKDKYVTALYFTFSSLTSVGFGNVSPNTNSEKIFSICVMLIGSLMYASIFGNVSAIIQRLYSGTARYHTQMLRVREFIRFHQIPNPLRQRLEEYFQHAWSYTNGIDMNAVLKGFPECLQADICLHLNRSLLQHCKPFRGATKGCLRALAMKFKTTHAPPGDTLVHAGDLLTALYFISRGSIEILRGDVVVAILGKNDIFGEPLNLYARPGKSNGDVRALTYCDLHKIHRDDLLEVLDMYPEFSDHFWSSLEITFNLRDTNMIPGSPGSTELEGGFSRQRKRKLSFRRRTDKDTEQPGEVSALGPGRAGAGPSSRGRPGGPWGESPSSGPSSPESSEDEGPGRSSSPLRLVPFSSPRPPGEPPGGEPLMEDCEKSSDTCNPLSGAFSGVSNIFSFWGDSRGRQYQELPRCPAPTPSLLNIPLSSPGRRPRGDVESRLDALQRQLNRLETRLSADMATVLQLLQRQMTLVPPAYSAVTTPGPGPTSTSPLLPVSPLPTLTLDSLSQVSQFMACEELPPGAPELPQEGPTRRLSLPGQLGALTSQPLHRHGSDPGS
row,Structure (SMILES),"hERG current change (%, negative = inhibition) at 10uM [%]"
1,Cc1ccc(CNC(=O)CN(c2cccc([N+](=O)[O-])c2)S(=O)(=O)c2ccccc2)cc1,-25
2,C=CCc1ccc(OCCCCNC2CCCC2)c(OC)c1.O=C(O)C(=O)O,-39.9
3,C=CCNC(=O)c1onc(CSc2ccc(F)c(F)c2)c1C(=O)O,22.4
4,CCOCCCn1c(=N)c(S(=O)(=O)c2ccccc2)cc2c(=O)n3cc(C)ccc3nc21,-19.1
5,Cc1ccccc1NC(=O)CSc1nnc(-c2ccoc2C)n1CCc1ccccc1,-59.6
6,Cc1ccc(-c2cc(-c3ccccc3)cc(-c3ccccc3)[n+]2-c2ccccc2)cc1.[O-][Cl+3]([O-])([O-])[O-],-82.1
7,Cc1ccc(C(=O)N2CCN(c3ccccc3)CC2)cc1C,4.41
8,Cc1ccc(-c2nnc(CSc3nnc(COc4ccccc4)n3-c3ccc(C)cc3)o2)cc1,-7.47
9,CC(C)(C)c1ccc(C(=O)N2CCN(c3ccc(N4CCOCC4)nn3)CC2)cc1,-49.3
10,COc1cccc(C(=O)NCCS(=O)(=O)NCc2cccnc2)c1,8.66
11,Cc1ccc(S(=O)(=O)NCCCNc2ccc([N+](=O)[O-])cc2)cc1,-65.2
12,Cc1ccc(N(CC(=O)N2CCN(c3ccc(F)cc3)CC2)S(=O)(=O)c2c(C)noc2C)cc1,-39.5
13,COc1cc(CNc2cc(C)ccc2C)cc(OC)c1OC,-4.46
14,CCc1sc(C(=O)Nc2cc(S(=O)(=O)N3CCOCC3)ccc2OC)cc1C,7.24
15,CC(NC(=O)c1ccccc1SCC(=O)N1CCCC1)c1ccccc1 (stereo not shown),-26.1
16,CC(=O)Nc1c(O)nc(C)[nH]c1=O,6.51
17,CN(c1ccccc1)c1ncccn1,18
18,Cn1cc(CN2CCC(C(=O)Nc3cccc(-c4cscn4)c3)CC2)cn1,5.33
19,CCOc1ccc(NC(=O)CCN2CCN(S(=O)(=O)c3ccc(F)cc3)CC2)cc1,-16.5
20,O=C(NCCCCc1ccccc1)C12CN(Cc3ccccc3)CC1C(c1cccc([N+](=O)[O-])c1)=NO2 (stereo not shown),-6.27
21,CC(=O)N1CCCC(C(=O)c2ccc3c4c(cccc24)CC3)C1 (stereo not shown),-8.18
22,COc1ccc(C(CNC(=O)c2cccc(S(=O)(=O)Nc3ccc(C)cc3)c2)N2CCCCC2)cc1 (stereo not shown),-30.7
23,S=C1NC(c2ccccc2)=NCN1c1ccc(Br)cc1,-12.9
24,COc1ccc(NC(=O)C2CCCN(c3c4c(nc5ncnn35)CCC4)C2)cc1OC (stereo not shown),-11.7
25,CCOC(=O)N1CCN(C(=O)COC(=O)CSc2cc(C)c(Br)cc2C)CC1,-38.5
26,OCCC1CN(Cc2ccc(Oc3ncccn3)cc2)CCN1C1CCCCC1 (stereo not shown),-7.34
27,Fc1ccc(N/N=C/c2ccncc2)c(F)c1,-9.23
28,Cc1ccc(NC(=O)CNCc2ccccc2)c(Br)c1,0.831
